The values that follow come from PubChem BioAssay AID463212 (Sanford-Burnham Center for Chemical Genomics, 2010).

Screen size: about 330,000 compounds; about 4,400 (1.3%) were called active. The list comes from a sample in which actives are over-represented; it also holds similar structures and randomly drawn compounds. Unmarked numbers belong to inactive results.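 How the source made its calls: active means growth inhibition of the mutant yeast at or above 50%; inactive means the rest.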

The nature of this test: growth inhibitors of tim23-1 mutant yeast, primary screen, luminescence, uHTS (AID 463212).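 Further: temperature-sensitive mutant grown at 25 °C; plate controls were DMSO-treated mutant yeast for no effect and medium wells lacking yeast for full effect.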 Conditions: S. cerevisiae tim23-1 growth, BacTiter-Glo luminescence, 24 h; at 20 µM; hits give high values.
`S=C(Nc1ccc(Br)cc1)NC1CCN(Cc2ccccc2)CC1`: the inhibition is 3.13%. Consider `O=C(NCC(=O)N(CC1CCCO1)C(C(=O)NC1CCCCC1)c1ccccc1)c1ccco1` (stereo not given), for which the inhibition is 14.7%.

Turning to `Cc1cccc(N2C(=O)SC(SC(=Nc3ccccc3)Nc3ccccc3)C2=O)c1` (stereo not given), the inhibition was 49.6%. Consider `CC(C)CNC(=O)CC(c1ccccc1)c1c(O)ccc2ccccc12` (stereo not given), for which the inhibition was 11.2%. Regarding `COc1cc(NS(=O)(=O)c2ccc(N/C=C(\C=O)c3nc4cc(Cl)ccc4o3)cc2)nc(OC)n1`, the inhibition is 15.4%. Take `CN1CCN(c2nc(Nc3ccc(O)cc3)nc3ccccc23)CC1`: the inhibition was -37.1%. On to `CC(C)(C)n1nnnc1C(c1ccccc1F)N1CCN(C(=O)c2ccco2)CC1` (stereo not given), for which the inhibition was 19.8%. As to `COC(=O)c1c(NC(=O)CCN2CCOCC2)sc2c1CCCC2`, the inhibition was 26%. For `COc1ccc(NC(=O)CSc2nc(NS(=O)(=O)c3ccc(C)cc3)cc(=O)[nH]2)cc1`, the inhibition is 2.94%. The value for `Cc1[nH]n(C(N)=S)c(=O)c1N=Nc1ccc(Cl)cc1Cl` was 67% (active); that for `COc1ccc(-c2nn(-c3ccccc3)cc2/C=N/Nc2ccccn2)cc1OC` was 45.7%; that for `Cc1ccc(NS(=O)(=O)c2ccc3c(c2)oc(=O)n3C)c(C)c1` was 21.8%.

For the molecule `CCC(CC)NC(=O)/C=C/c1cccc([N+](=O)[O-])c1`, the inhibition was 17.4%. The value for `CC(=O)C[C@@H](O)CC(=O)[C@H]1OC(=O)CCCCCCc2ccccc21` was 12.8%; that for `Cc1c(C)c2ccc(OCC(=O)N3CCN(c4cccc(Cl)c4)CC3)cc2oc1=O` was -6.57%; that for `N#C/C(=C\c1cccnc1)C(=O)Nc1ccc(SC(F)F)cc1` was 76.7% (active). With `CC(C)(C)Nc1nc(-c2ccccn2)nc2ccccc12`, the inhibition was -51.4%.

With `CSc1ncnc2sc(C)c(C)c12`, the inhibition is -2.76%.

In the case of `COc1ccc(C(=O)Nc2ccccc2C(=O)N2CCN(c3ccccc3)CC2)cc1`, the inhibition is 35.2%. For `CCSc1ncnc2c(C#N)c3n(c12)CCCCC3`, the inhibition is 32.7%.

For the molecule `Cc1cc(C)cc(OCC(=O)O/N=C(\N)Cc2ccc([N+](=O)[O-])cc2)c1`, the inhibition is 26.9%. For the molecule `N/C(=N\OC(=O)CC1CCCCC1)c1ccccc1`, the inhibition was 56.4% (active). The value for `COCCNc1ccc(-c2n[nH]c(=O)c3ccccc23)cc1[N+](=O)[O-]` was 1.96%. The result for `Cc1ccc(C(=O)/C=C/c2c(C)nn(-c3ccccc3)c2Cl)cc1` reads 36.5%; that for `CC(C)NC(=O)/C(C#N)=C\c1ccc(N(C)C)c(Br)c1`, 61% (active). In the case of `O=C(CNC(=O)c1cccs1)N/N=C/c1cccc(Br)c1`, the inhibition is 16.1%.

`O=[N+]([O-])c1ccc2c(c1)Nc1nc3ccccc3nc1N2`: the inhibition was 59.9% (active). Turning to `FC(F)(F)c1cccc(NC(=S)Nc2cccc(Cl)c2)c1`, the inhibition is 46.1%. The result for `CCCCN1C(=O)CC(N2CCOCC2)C1=O` (stereo not given) reads -1.61%; that for `COc1ccc(N=Nc2c(-c3ccc(OC)cc3)[nH]oc2=O)cc1`, 2.46%; that for `O=C(COC(=O)CNC(=O)C1CCCCC1)Nc1cccc(F)c1`, 17.5%. The value for `COc1ccc(Cl)cc1NC(=O)CN(C)C(=O)c1cc(-c2cccs2)nn1-c1ccccc1` was 25.9%; that for `COc1ccc(-c2onc(C)c2-c2ccc3c(c2)OCCO3)c(O)c1` was 28.1%; that for `COc1ccc(C(=O)NC(=S)NC2CCCCC2)cc1` was 63.3% (active). Turning to `Oc1ccccc1-c1cc(-c2ccc(Cl)cc2)n[nH]1`, the inhibition was 56.4% (active). Consider `O=C(CN(C(=O)c1csnn1)c1ccc(Br)cc1)NC1CCCC1`, for which the inhibition was 6.83%. Regarding `Cc1ccc(-c2cc(C(=O)N3CCc4ccccc4C3)no2)cc1`, the inhibition is 15.5%. For the molecule `Nc1nc2n(n1)C(c1ccco1)CC(c1ccc(Cl)c(Cl)c1)N2` (stereo not given), the inhibition was 20.6%.

`O=C(COc1ccc(F)cc1Br)NCC1COc2ccccc2O1` (stereo not given): the inhibition was 25%. The result for `O=C(OCc1cc2ccccc2[nH]c1=O)c1cccnc1` reads -4.57%; that for `CCN1/C(=C\c2ccc3ccccc3[n+]2CC)Sc2cc(C)ccc21`, 51.5% (active); that for `CCN=c1sc(C(=O)Nc2ccccc2)c(C)n1CC`, -9.39%.

In the case of `O=c1c(-c2ccc3c(c2)OCCO3)c(C(F)(F)F)oc2cc(O)cc(O)c12`, the inhibition was 58.2% (active).

On to `CCOc1ccc(CCNC(=O)COC(=O)CCS(=O)(=O)c2ccc(C)cc2)cc1OCC`, for which the inhibition was 8.24%. Consider `COc1ccc(CNS(=O)(=O)c2cc3c4c(c2)CCN4C(=O)CC3)cc1`, for which the inhibition was 9.82%.

As to `CCC(C)c1ccc(NC(=O)COC(=O)C2CCCC2)cc1` (stereo not given), the inhibition is 56.9% (active).

`CC(=O)N1CC(=O)N(CC(=O)Nc2ccc(Br)cc2)C1=S`: the inhibition was 10.5%. Turning to `CC1(C)COC(c2cccn2Cc2ccccc2Cl)=N1`, the inhibition is 2.43%. The value for `CC(C)CCNC(=O)c1ccc2c(Cl)c3c(nc2c1)CCC3` was 43.3%; that for `CCCSC(=S)NC1CCS(=O)(=O)C1` (stereo not given) was 8.59%; that for `O=C1c2ccccc2S(=O)(=O)N1CC(O)Cn1c2ccccc2c2ccccc21` (stereo not given) was 84.5% (active). On to `Cc1cc(NC(=O)CSC2=NS(=O)(=O)c3cc(Cl)ccc3N2)no1`, for which the inhibition was 11.8%. The value for `Cc1nn(Cc2ccc(F)cc2)c(C)c1NC(=O)c1cccnc1Cl` was 9.85%; that for `Cc1cc(N)n2nc(-c3ccc(C(C)(C)C)cc3)cc2n1` was 72.3% (active); that for `Cc1cccc(OCC(=O)Nc2ccc(NC(=O)c3ccco3)c(C)c2)c1` was 22%. In the case of `COc1ccc(-c2nc3cnccn3c2NC2CCCCC2)cc1-c1cccc(Cl)c1`, the inhibition was 21.6%.

On to `O=C1CN(c2nc(-c3ccccc3)c3cc(Br)ccc3n2)c2ccccc2N1`, for which the inhibition is 4.72%.

`CCOC(=O)c1cc2c(=O)n3ccccc3nc2n(CC(C)C)c1=NC(=O)c1c(-c2c(F)cccc2Cl)noc1C`: the inhibition is 28.6%. The result for `Cc1nn(-c2ccccc2)c(C)c1/C=C/C(=O)OC(C)C(N)=O` (stereo not given) reads 10.4%. With `CCOc1ccc(NC(=O)CCC(=O)n2nc(C)cc2C)cc1`, the inhibition is 14.6%. `CC(CC(=O)N1CCN(c2ccccc2)CC1)S(=O)(=O)c1ccc2c(c1)NC(=O)CS2` (stereo not given): the inhibition is -6.88%. Regarding `Clc1cccc(-c2nc(NCC3CCCO3)c3ccccc3n2)c1` (stereo not given), the inhibition was 28.9%. The value for `O=C(CN1CCN(c2ccc(F)cc2)CC1)Nc1ccccc1` was 7.47%; that for `CCCCc1nccn1CCn1ccnc1CCCC` was 2.76%.

`CCCCC(CC)CNC(=O)CCCCn1c(=O)[nH]c2ccsc2c1=O` (stereo not given): the inhibition was -5.06%. The result for `COc1ccc(/C=C2/C(=O)OCc3cc(OC)c(OC)cc32)c(OC)c1` reads 23.4%. As for `CC(=O)C1=C(C)NC(=O)NC1c1ccc2c(c1)OCO2` (stereo not given), the inhibition is 0.126%. `CCc1ccccc1NC(=O)CN(c1ccc(OC)cc1OC)S(=O)(=O)c1ccccc1[N+](=O)[O-]`: the inhibition is 50.4% (active). For `CCCCCCc1ccc(O)cc1O`, the inhibition was 62.8% (active). Turning to `O=C(O)c1ccc(N/N=C/c2cn(-c3ccccc3)nc2-c2cccs2)cc1`, the inhibition is 40.4%. In the case of `CCC(=O)N1CCC(C(N)=O)(N2CCCCC2)CC1`, the inhibition was -3.89%.

Regarding `Cc1cccc(OP(=O)(Nc2c(C)n(C)n(-c3ccccc3)c2=O)Oc2cccc(C)c2)c1`, the inhibition is 20.4%. The value for `CCCCn1c(=S)[nH]c2ccccc2c1=O` was 43.6%; that for `CCC[C@H]1CCCC/C=C\CCCC(=O)OCCN1C(=O)OC(C)(C)C` was 9.84%.

As for `O=C(Nc1ccccc1N1CCOCC1)c1ccncc1`, the inhibition was -8.11%.

As for `O=C(Nc1ccc(Cl)cc1)Nc1nnc(/C=C/c2ccccc2)s1`, the inhibition is -4.19%. Take `COCCn1c(C)cc(C(=O)CN2c3cccc4cccc(c34)S2(=O)=O)c1C`: the inhibition is 5.11%. For `CCOc1ccc(C(c2c(C)[nH][nH]c2=O)c2c(C)[nH][nH]c2=O)cc1OCC`, the inhibition was 54.5% (active). The value for `Cc1c(Cl)cccc1NC(=O)CSc1ccc(-c2cccnc2)nn1` was 2.22%. As to `COc1ccc(C(=O)Nc2ccccc2C(=O)N/N=C/c2ccc(O)c(OC)c2)cc1`, the inhibition was 96% (active). The value for `Cc1cc(C)nc(SCC(=O)N(C)C)n1` was 3.33%.

Regarding `N#Cc1ccccc1S(=O)(=O)N1CCN(Cc2c(O)ccc3ccccc23)CC1`, the inhibition was 21.3%. The result for `CCCCC(CC)CNC(=O)C(=O)C1C(=O)Nc2ccccc21` (stereo not given) reads 51.7% (active). The value for `CCn1ncc(Br)c1C(=O)Nc1cc(C)ccc1F` was 38.3%; that for `CCCOc1ccc(CN(CCO)CCO)cc1C(=O)OC` was 1.64%; that for `CCOCCOCCC(C(=O)O)P(=O)(c1ccccc1)c1ccccc1` (stereo not given) was 20.6%. As for `COc1cc(/C=C2/C(=O)ON=C2C)ccc1OCc1cccc(F)c1`, the inhibition was 52.2% (active).

Take `C=CCOc1ccc(/C=C2/C(=O)ON=C2C)cc1OCC`: the inhibition is 22.6%.

Regarding `COc1ccc(S(=O)(=O)N2CCN(C(C)C(=O)Nc3ccc(C(C)C)cc3)CC2)cc1` (stereo not given), the inhibition is 50.6% (active). The result for `Cc1cccc(-n2ncc(Cl)c(Cl)c2=O)c1` reads 13.8%; that for `Cn1nc(C(F)(F)F)c2cc(C(=O)N3CCOCC3)sc21`, 3.93%. The result for `CC(=O)n1cc([C@@H]2C=C(C(=O)N3CCN(Cc4ccc5c(c4)OCO5)CC3)O[C@H](OCc3ccc(CO)cc3)C2)c2ccccc21` reads 5.34%. The result for `O=C(OCC(=O)N1CCCCCC1)c1cnc(Cl)c(Cl)c1` reads 2.9%; that for `Cc1cccc(C)c1N1C(=O)CN(Cc2ccccc2)C1=S`, 54.6% (active); that for `Cc1ccc(NC(=O)c2cc(-c3ccccc3O)n[nH]2)cc1C`, -2.65%.
